Source: PubChem BioAssay AID463173 (ICCB-Longwood Screening Facility, Harvard Medical School, 2010)
Screen size: about 52,000 compounds; about 1,700 (3.3%) were called active. Rule as the data show it: active = survival mostly below about 52% (no sharp cut-off); inactive = mostly above about 56%. The entries come from a sample that favours actives as a whole.

What follows are molecules tested on Wild type (assay: S. aureus survival, RN4220 and DeltatarO strains – OD600, teichoic acid synthesis inhibitors, primary screen (AID 463173)). Details: S. aureus RN4220 wild type/DeltatarO growth, OD600, 18 h, stronger effect = lower value, screened at 18.75 µg/mL (by protocol).
With `CCOc1ccc(C(=O)Nc2cccc(C(=O)OCc3cc(=O)n4cc(C)sc4n3)c2)cc1` the survival was 81% (inactive).
In the case of `COc1cccc(N2CCN(Cc3nnc(-c4ccc5c(c4)OCO5)o3)CC2)c1`, the survival was 102% (inactive).
In the case of `Cc1oc(-c2cccc(Cl)c2)nc1CN1CCCC(C(=O)NCCc2ccc(Cl)cc2)C1` (stereo not drawn), the survival was -2% (active).
For `O=C(c1cccc(F)c1)N1CCC(c2c[nH]c3ccccc23)(c2c[nH]c3ccccc23)CC1`, the survival was 63% (inactive).
For `COC(=O)c1scc(-c2ccc(C)cc2)c1S(=O)(=O)N1CCN(c2ccccc2)CC1`, the survival was 64% (inactive).
`O=C(c1ccc2c(c1)N(Cc1ccc(Cl)cc1)C(=O)c1ccccc1S2(=O)=O)N1CCc2ccccc21` was tested, and the survival was 147% (inactive).
`COc1cc(Cl)c(C)cc1NC(=O)CNC(=O)Cn1ccc2ccccc2c1=O` was tested, and the survival was 65% (inactive).
`CCCCc1nn2c(=O)cc(COC(=O)C3CCCCC3)nc2s1` was tested, and the survival was 70% (inactive).
For `Cc1ccc(S(=O)(=O)C(CNC(=O)c2ccc(C(F)(F)F)cc2)c2ccco2)cc1` (stereo not drawn), the survival was 134% (inactive).
For `COc1ccccc1Cn1cc(C(=O)c2ccc(C)cc2)c(=O)c2cc(F)cc(F)c21`, the survival was 81% (inactive).
`Cc1cc(C)c2nc(N(Cc3cccnc3)C(=O)CCS(=O)(=O)c3ccccc3)sc2c1` was tested, and the survival was 59% (inactive).
In the case of `CCOC(=O)Cn1c(=O)n(CC2CCCO2)c2nc(-c3ccc(CC)cc3)nc(C(N)=O)c21` (stereo not drawn), the survival was 81% (inactive).
For `Cc1nn(C(=O)COc2ccc(Cl)cc2)c(C)c1Sc1ccccc1`, the survival was 88% (inactive).
In the case of `Cc1ccccc1CSc1nc2cc(C(=O)NC3CCCC3)ccc2c(=O)n1Cc1ccccc1`, the survival was 94% (inactive).
With `CCC(CC)C(=O)Nc1cc(-c2cccc(C)c2)nn1-c1ccccc1` the survival was 69% (inactive).
In the case of `CCc1nc2ccccc2n1CC(C)C(=O)O` (stereo not drawn), the survival was 108% (inactive).
In the case of `Cc1ccc(-c2nnn(CC(=O)N(Cc3ccccc3)C(C(=O)NC3CCCC3)c3ccco3)n2)cc1` (stereo not drawn), the survival was 99% (inactive).
In the case of `CCCC(=O)N(c1ccc2oc3c(c2c1)CCCC3)S(=O)(=O)c1cc(C)ccc1C`, the survival was 61% (inactive).
With `Cn1c(-c2ccccc2)nc2cc(N)ccc21` the survival was 105% (inactive).
With `Cc1cccc(NC(=O)c2c(Br)sc3c2CCCC3)c1` the survival was 0% (active).
In the case of `Cc1cc(C)c(Cn2c3ccccc3c3cnn(CC(=O)N4CCCCCC4)c(=O)c32)c(C)c1`, the survival was 1% (active).
With `CCNC(=O)c1sc2ccccc2c1Cl` the survival was 124% (inactive).
For `CCOc1ccccc1NC(=O)CSc1nc2ccccc2nc1N1CCOCC1`, the survival was -11% (active).
`CC1=C(C(=O)NCc2cccc(F)c2)C2(CCCCCC2)OC1=O` was tested, and the survival was 65% (inactive).
`COc1cc(CN(C(=O)Nc2ccccc2)c2ccccn2)cc(OC)c1OC` was tested, and the survival was 86% (inactive).
In the case of `CCOC(=O)c1c(NC(=O)CN(CC)CC)sc2c1CCC/C2=N\O`, the survival was 112% (inactive).
`O=C(NCCc1ccc(Cl)cc1)c1ccc2nc(CCc3ccccc3)oc2c1` was tested, and the survival was 59% (inactive).
`CCOC(=O)c1c(C)[nH]c(CCC(=O)Nc2ccc(C)c(F)c2)c1C` was tested, and the survival was 70% (inactive).
`Cc1cccc(Cn2nc(C)n3c(cc4cc(C)ccc43)c2=O)c1` was tested, and the survival was 79% (inactive).
For `O=C(Cn1cnc2nc3c(cc2c1=O)CCCC3)N1CCN(c2cccc(C(F)(F)F)c2)CC1`, the survival was 14% (active).
With `Cc1ccsc1CCN1C(=O)N(c2ccc(F)cc2)C(=O)C1CC(=O)Nc1ccccc1` (stereo not drawn) the survival was 72% (inactive).
In the case of `Fc1cccc(-c2cc3nc4c(c(NCCCN5CCOCC5)n3n2)CCCC4)c1`, the survival was 103% (inactive).
For `COc1ccccc1OCCCn1c(C2CC(=O)N(c3ccccc3Cl)C2)nc2ccccc21` (stereo not drawn), the survival was 93% (inactive).
For `COc1ccc(-n2c(=O)c3ccccc3n(CC(=O)Nc3ccccc3OC)c2=O)cc1`, the survival was 89% (inactive).
For `Cc1ccc(NC(=O)c2c(C)oc3ncn(CC(C)C)c(=O)c23)nc1`, the survival was 129% (inactive).
For `CC(=O)N1c2ccccc2C(C)(c2ccc(C)cc2)CC1(C)C` (stereo not drawn), the survival was -2% (active).
For `CCc1ccc(C2=C(C)C(N3CCC(C(=O)NCc4ccccc4)CC3)=NS2(=O)=O)cc1`, the survival was 67% (inactive).
With `Oc1cccc(Nc2nc(-c3ccccc3)nc3ccccc23)c1` the survival was 19% (inactive).
For `CN(C)CCCNC(=O)C(=O)NCC(c1ccc2c(c1)OCO2)N1CCOCC1` (stereo not drawn), the survival was 124% (inactive).
With `CSc1ccc(CCNC(=O)CCc2c(C)nc3ncnn3c2C)cc1` the survival was 71% (inactive).
In the case of `O=C(CC1N=C2c3ccccc3N=C(SCc3ccccc3F)N2C1=O)NCc1cccs1` (stereo not drawn), the survival was 75% (inactive).
For `Cc1cc(C)cc(NC(=O)CCCn2c3ccccc3c(=O)c3ccccc32)c1`, the survival was 69% (inactive).
With `Cc1ccc2nc(/C(C#N)=C/c3cccc(Br)c3)[nH]c2c1` the survival was -11% (active).
With `CCc1ccc(CNc2ccc3c(c2)ncn3C(C)(C)C)cc1` the survival was -16% (active).
`Cc1ccc(C)c(CNC(=O)C2CCN(c3nc4ccccc4nc3C(F)(F)F)CC2)c1` was tested, and the survival was 88% (inactive).
`CCc1ccccc1NS(=O)(=O)c1ccc2c(c1)CCN2C(=O)C1CC1` was tested, and the survival was 72% (inactive).
`CN(C)CCNC(=O)c1ccc(-n2c(-c3ccccc3)cc3c2CCCCC3)cc1` was tested, and the survival was 17% (inactive).
With `CCOC(=O)c1cccc(NC(=O)N2CCC(CN3CCc4ccccc4C3)CC2)c1` the survival was 71% (inactive).
With `COc1cccc(Cc2nc3ccccc3nc2SCC(=O)Nc2cc(OC)ccc2OC)c1` the survival was 60% (inactive).
For `CCOc1ccccc1C(=O)Nc1cc(-c2nc3cccnc3s2)ccc1C`, the survival was 67% (inactive).
In the case of `Cc1ccccc1-c1nc(CN2CCCC(C(=O)NCc3ccc(Cl)cc3)C2)c(C)o1` (stereo not drawn), the survival was 68% (inactive).
For `CCOc1ccc(CCNC(=O)C2CCN(Cc3nc(-c4ccccc4C)oc3C)CC2)cc1OCC`, the survival was 81% (inactive).
With `O=C(c1noc2c1CCCCC2)N1CCN(c2ccc(Cl)cc2)CC1` the survival was 73% (inactive).
With `CCCCCn1c(NCc2ccc(OC)cc2)nc2ccccc21` the survival was -2% (active).
With `CCCN(C(=O)CCn1cnc2onc(-c3ccc(F)cc3)c2c1=O)c1ccccc1C` the survival was 72% (inactive).
In the case of `COc1ccccc1CNC(=O)COCc1cc(-c2ccc3c(c2)OCO3)on1`, the survival was 19% (inactive).
In the case of `Cc1ccc(Cl)c2sc(N3CCN(C(=O)C4CC4)CC3)nc12`, the survival was 76% (inactive).
For `Cc1cccc(-c2noc(CN(C(=O)c3ccc(C)c(C)c3)C(C)C)n2)c1`, the survival was 0% (active).
`CCOC(=O)Cn1c(=O)oc2cc(S(=O)(=O)N3CCN(c4ccc(C(C)=O)cc4)CC3)ccc21` was tested, and the survival was 81% (inactive).
In the case of `Cc1cccc(C)c1-n1ncc(C(=O)NCCCN2CCCCC2)c1C1CCN(C(=O)OC(C)(C)C)CC1`, the survival was 85% (inactive).
`CCOC(=O)CC(NC(=O)CCc1c(C)nc2cc(-c3ccccc3)nn2c1C)c1ccc(C)cc1` (stereo not drawn) was tested, and the survival was 128% (inactive).
In the case of `COc1cccc(NC(=O)CSc2ncc3c(n2)-c2ccc(Cl)cc2N(C)S3(=O)=O)c1`, the survival was 10% (active).
For `CCC(CO)NC(=O)C(=O)Nc1c2c(nn1-c1ccc(F)cc1)CSC2` (stereo not drawn), the survival was 87% (inactive).
